Shn3 inh set2 = reduction of Shn3 3'UTR firefly luciferase signal, primary screen, Schnurri-3 inhibitor project, cell-based, Clone20 osteoblasts, set 2. Clone20 osteoblast Shn3 3'UTR firefly luciferase, 24 h. inhibition, % at 12.5 µM. 360,000 compounds, 0.52% hits;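 active means mean inhibition of at least 75% with every replicate also reaching 75%; inconclusive means mean inhibition at least 75% but some replicate below; inactive means mean inhibition below 75%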;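 further: 0% = median of neutral control wells and 100% = pilot-screen positive control compound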
PfHsp90 set2 = growth inhibition of PfHsp90-expressing yeast, primary screen, antimalarial PfHsp90 inhibitor project, S. cerevisiae, BacTiter-Glo luminescence, single point, set 2. BacTiter-Glo ATP, 48 h; yeast lacking PDR1 and PDR3 efflux regulators. 310,000 compounds, 0.32% hits. inhibition, % at 9.4 µM. AID 504621, 2011;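 active means every replicate shows inhibition above about 80%, whatever the replicate mean, limit read from the data; inconclusive means mean inhibition reaches the set limit but some replicate falls short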;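 further: 0% = DMSO neutral controls and 100% = 20 µM radicicol positive controls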
CSC inhib = cancer stem cell viability inhibitors, primary screen, luminescence; cancer stem cell-like cells viability; inhibition, % at 7.5 µM; 300,000 compounds, 1.1% hits; in the data active means inhibition above about 75%; inconclusive means no clear call, values can overlap the other calls; tested in HMLE shEcad cells
Beta apoptosis = inhibitors of cytokine-induced beta cell apoptosis, primary screen, luminescence. INS-1E cytokine-induced death, ATP luminescence, 48 h; percent of positive-control rescue, neutral wells zero. protection from apoptosis, % (concentration not given with the values). 300,000 compounds, 0.8% hits. AID 435005, 2010;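 active means Every replicate reaches about 75%, or at least half do and their mean reaches it too, limit read from the data; inconclusive means At least half of replicates reach the limit but their mean does not; inactive means Under half of replicates reach the limit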;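 further: 0% = cytokine-treated negative control wells and 100% = positive control rescue; higher means more ATP so stronger rescue from cytokine killing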
Calb FLC = C. albicans growth inhibition with fluconazole, primary screen, CaCi-2 strain, Alamar Blue fluorescence; AID 1979, 2009; 300,000 compounds, 0.57% hits; growth inhibition, % (no concentration beside the values); C. albicans CaCi-2 (fluconazole-resistant clinical isolate) + fluconazole, 48 h;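 active means growth inhibition above about 58% in most replicates, limit read from the data, passing the limit was not always enough; inconclusive means exactly half the replicates above a set limit; inactive means most replicates below a set limit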;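 further: all wells also contain fluconazole at 8 µg/ml as a sub-toxic cotreatment; 0% = median of DMSO wells and 100% = median of geldanamycin control wells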
Active calls of the source: *; ? = inconclusive; . = no result shown; + = active, no number. Sampled rows, rich in hits. Any-hit rate of the full collection: about 2.2%.

SMILES	Shn3 inh set2	PfHsp90 set2	CSC inhib	Beta apoptosis	Calb FLC
CC(C)N1C(=O)/C(=C\c2nc3ccccc3c(=O)n2-c2ccccc2)c2ccccc21	-23	-3	75*	4	-5
COc1cc(C#Cc2c(-c3cncn3C)n(C)c3ccc(-c4cc(OC)c(OC)c(OC)c4)cc23)cc(OC)c1	68	12	62	22	.
Cc1cc(C2=NNC(=NC3CC3)SC2)c(C)n1-c1ccccc1F	98*	22	10	37	-24
Cc1cc(O)c(C2=Nc3ccccc3SC(c3ccc(Cl)cc3)C2)c(=O)o1 (stereo not given)	-57	-10	21	3	-11
O=[N+]([O-])c1ccccc1/C=N/Nc1nccnc1Cl	-48	20	-10	0	0
CC(C)Oc1ccccc1NC(=O)CSc1nc2ccccc2c(=O)n1C	67	20	.	.	-2
O=C1c2ccncc2C(=O)N1CNc1ccc(Cl)cc1	-4	17	36	-1	-8
COc1ccc(C(=O)OC(C)CN2CCOCC2)cc1 (stereo not given)	-6	-33	-10	-6	4
Cc1cc(OCC(=O)N(C)Cc2ccccc2)ccc1Cl	-57	2	-17	110*	-7
c1ccc2c(-c3[nH]ncc3CNCCCn3ncc4ccccc43)cccc2c1	90*	3	5	33	-1
O=C(O)c1cc(-c2c[nH]c3ccccc23)nc2cc3ccccc3cc12	-87	.	-9	6	2
C=C(C)Cc1c(C)c(C#N)c2[nH]c3ccccc3n2c1=O	13	-31	10	32	-2
CCCN(Cc1nnc(-c2ccccc2Cl)o1)C(=O)c1cc([N+](=O)[O-])cc([N+](=O)[O-])c1	6	-34	-5	3	1
Cc1ccc(OCCSc2nc(NC(C)C)nc(NC(C)C)n2)cc1	20	8	90*	39	-6
COCOCCn1cc(CN2CCS(=O)(=O)N(Cc3ccc(-c4ccncc4)cc3)C(C(C)C)C2=O)nn1 (stereo not given)	2	.	.	.	.
CN1/C(=C\C(=O)COC(=O)c2ccco2)C(C)(C)c2ccccc21	24	9	-2	12	-37
COc1ccc2nc(C)cc(N/N=C/c3cccc(OC)c3O)c2c1	11	15	1	29	-14
CC(C)(C)c1cc(-c2nc(N)nc(N)n2)c(O)c(C(C)(C)C)c1	72	+	126*	4	.
CN(C)CC1CC/C(=C\c2ccc(O)cc2)C1=O (stereo not given)	90*	145*	.	.	.
Cn1ncc2c(Nc3ccc(Br)cc3)nc(Nc3ccc(Br)cc3)nc21	-8	-21	103*	33	9
Cc1c(Cl)cccc1NC(=S)N1CCN(S(=O)(=O)c2cccs2)CC1	10	14	-6	-7	1
CCOC(=O)C(=O)N/N=C/c1ccc(F)cc1	8	-18	-1	2	-6
COc1ccc(C(C)NCCC(c2ccc(OC(C)C)cc2)c2ccccc2OC)cc1 (stereo not given)	69	8	104*	82*	1
C#CCOCCOCCOCCNc1nc(N2CCN(C(=O)CCCCCCCCCCNC(=O)[C@H](CCCCN)n3cc(C[C@@H](C)CC)nn3)CC2)nc(N2CCN(C(=O)CCCCCCCCCCNC(=O)[C@H](CCCCN)n3cc(C[C@@H](C)CC)nn3)CC2)n1	-16	47	166*	114*	-5
CC1=NN(c2nc(-c3ccc(C)cc3)cs2)C(=O)C1N=Nc1ccccc1O (stereo not given)	92*	-13	55	29	3
SMILES	Shn3 inh set2	PfHsp90 set2	CSC inhib	Beta apoptosis	Calb FLC
Nc1nn2cc(-c3ccc(Br)cc3)nc2c2ccccc12	-148	-3	.	8	99*
CC(NC(=O)CCCc1ccccc1)c1ccncc1 (stereo not given)	2	2	.	.	-8
O=C(Nc1nc2c(Cl)cccc2s1)c1ccc(Br)o1	0	-10	-2	19	54*
OCCCNc1c2ccccc2nc2ccccc12	-16	5	32	109*	2
Cn1c(=O)c(=O)n(C)c2cc(S(=O)(=O)N3CCCC3C(=O)NCc3cccnc3)ccc21 (stereo not given)	-1	9	-16	-4	-5
CCCn1c(N)c(C(=O)COC(=O)c2c(C)noc2C)c(=O)n(C)c1=O	-1	-20	8	4	100*
COc1ccc(C(=O)Oc2c(CN3CCOCC3)cc(Cl)c3cccnc23)cc1	19	8	14	54	88*
CCCCn1c(=O)[nH]c(=O)c2c1nc(Cn1ncc(Cl)c(Cl)c1=O)n2CCC	98*	0	-2	4	-2
O=[N+]([O-])c1cccc(NC(=S)Nc2nc(-c3ccc(Cl)cc3Cl)cs2)c1	.	.	93*	46	-2
COc1cc(C=C(c2nc3ccccc3s2)c2nc3ccccc3s2)cc(OC)c1O	-15	6	3	-2	-4
CC(C)c1ccc(NC(=O)c2cc3c(=O)n(C)c4ccccc4c3n2C)cc1	-2	2	76*	13	2
Cc1cc(CN(C)C)c(O)c(C2(C)CCCCC2)c1	24	-9	.	-5	6
CCCCCc1ccc(-c2cn(Cc3ccc(C)cc3)nn2)cc1	-17	-8	-5	4	-10
CCCCCCc1cc2cc(C(=O)NCc3ccccc3)c(=N)oc2cc1O	56	-77	27	16	-20
COc1ccc(CCNC(=O)c2c(O)c3ccccc3n(C)c2=O)cc1	-5	-3	-13	-6	96*
COc1ccc2nc(-n3c(O)c(C4=c5ccccc5=NC4=O)[nH]c3=S)sc2c1	7	-8	111*	10	-3
Clc1ccc(CO/N=C/c2c(-c3ccccc3)nc3n2CCS3)c(Cl)c1	26	.	78*	0	-4
Cc1ccc(NC(=O)c2ccc(=O)[nH]n2)cc1S(=O)(=O)Nc1ccccc1Cl	23	-4	9	4	.
Cc1cccc(C(=O)NC(=S)NNC(=O)Cc2ccccc2)c1	7	109*	-7	10	95*
CC1=NN(c2ccccc2)C(=O)C1=Cc1ccccc1	-19	.	.	.	.
COc1cc2c(c(Br)c1N)-c1cc(Br)c(N)cc1C2=O	-58	.	.	.	.
O=CNc1ccc2c(c1)Cc1cccc(NC=O)c1-2	47	-23	.	.	.
c1ccc(-c2cc(-c3nnc4n3N=C(c3ccc5ccccc5c3)CS4)[nH]n2)cc1	11	-21	92*	11	5
CCOc1ccc(C(=O)O/N=C(\N)c2ccccn2)cc1	84	43	-19	-5	1
C=CCn1c(CSc2ccccc2[N+](=O)[O-])n[nH]c1=S	-18	3	-17	-6	1
CC(=NNC(=S)N(Cc1ccccn1)Cc1ccccn1)c1cnccn1	95*	110*	.	.	.
